Assay in all cases: NCI-60 one-dose screen, 48 h (100 = growth as untreated, 0 = no growth, -100 = all killed)
Common to all, as to settings: 10 µM unless noted

Assay [1] has as its system HCT-15 colon.
Assay [2] has as its system HT29 colon.
Assay [3] has as its system SNB-75 CNS.
Assay [4] relates to SNB-19 CNS.
Assay [5] relates to U251 CNS.
Assay [6] relates to PC-3 prostate.
In assay [7] the test system is SK-MEL-5 melanoma.
In assay [8] the test system is UACC-62 melanoma.
Assay [9] has as its system LOX IMVI melanoma.
Assay [10] deals with SK-MEL-28 melanoma.
Assay [11] relates to SK-MEL-2 melanoma.
Assay [12] concerns EKVX NSCLC.
The subject of assay [13] is SN12C renal.
Assay [14] relates to UO-31 renal.
Assay [15] concerns TK-10 renal.
Assay [16] has as its system ACHN renal.
Assay [17] deals with CAKI-1 renal.
For assay [18], the system named is A498 renal.
In assay [19] the test system is CCRF-CEM leukemia.
In assay [20] the test system is MOLT-4 leukemia.

This is part of a sample that, as a whole, favours compounds with a hit. Of some 83,000 tested, about 20% had one in any assay.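 Cell lines were cultured in 96-well plates, exposed to a single compound concentration, and assessed for percent growth 48 hours later.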 Unmarked numbers belong to inactive results. Active and inactive are the calls of the source. The calls were made as follows: active = growth percent below 10; inactive = the rest.

Regarding `O=C(/C=C/CN1CCCCC1)Nc1cc2c(Nc3ccc(F)c(Cl)c3F)ncnc2cc1OCCOC(F)F`, the growth in [1] was 7.81% (active); in assay [2], 2.26% (active); in [3] it was -12.1% (active); in assay [4], 40.9%; in assay [5] it was 31.1%; in assay [6], 1.81% (active). Besides, the growth is 25.3% in [7]; 34.1% in [8]; 12.5% in [9]; 48.6% in assay [10]; 36.1% in assay [11]; 11.8% in [12]. Moreover, the growth in assay [13] was 7.28% (active); in assay [14], 10.4%; in assay [15], 8.8% (active); in assay [16], 5.75% (active); in assay [17], 5.99% (active); in assay [18], -21.7% (active). The growth is 24.6% in [19] and 1.31% (active) in [20].
Take `COc1ccc2c(c1)NC(=O)CN2c1nc(NC2CC2)nc2ccccc12`: the growth in [1] was 10.5%; in [2] it was 3.45% (active); in [3], 31.4%; in [4], 29.9%; in assay [5] it was 11.8%; in [6], 4.75% (active). For the same compound, the growth in assay [7] is -55.3% (active); in assay [8], 26.1%; in assay [9], 34.9%; in assay [10], 54.7%; in assay [11] it was 25.7%; in assay [12], 27.8%. Besides, the growth was 39.1% in assay [13]; 28.7% in assay [14]; 23.6% in [15]; 24.9% in [16]; 32.9% in [17]; -12.8% (active) in [18]. The growth in [19] was 31.7%; in assay [20], 33.9%.
`Nc1nc(Cl)c2c(ncn2Cc2ccc(CCl)cc2)n1`: the growth in assay [1] is 84.9%; in [2], 91%; in assay [3], 100%; in assay [4] it was 93.2%; in [5], 81.4%; in assay [6], 77.6%. The growth in assay [7] is 70.3%; in [8] it was 78.4%; in assay [9], 69.7%; in assay [10], 101%; in assay [11] it was 98.6%; in [12], 103%. The growth in [13] was 93.4%; in assay [14] it was 70.5%; in assay [15] it was 78.9%; in assay [16] it was 83.3%; in [17], 102%; in assay [18] it was 97.3%. Moreover, the growth in assay [19] was 1.58% (active); in [20] it was 103%.
Consider `CCOC(=O)c1cc(/C(=N\O)c2cc(OC)c(OC)c(OC)c2)n2c(C)cccc12`, for which the growth in [1] was 25.7%; in assay [2], 9.58% (active); in assay [3] it was 9.5% (active); in [4] it was 42.5%; in assay [5], 26.2%; in [6] it was 31.4%. The growth in assay [7] is 14.5%; in assay [8], 27%; in assay [9], 37.9%; in assay [10] it was 58.4%; in assay [11] it was 21.8%; in assay [12] it was 36.6%. Also, the growth in assay [13] is 54.3%; in [14], 54%; in assay [15], 21.2%; in assay [16], 37.3%; in assay [17], 36%; in [18], -1.4% (active). Besides, the growth in [19] is 22.5%; in assay [20], 28.5%.
Consider `O=c1[nH]c(CN2CCN(c3ccccc3F)CC2)nc2sc3c(c12)CCC3`, for which the growth was 112% in assay [1]; 106% in [2]; 87.8% in assay [3]; 106% in assay [4]; 104% in assay [5]; 102% in [6]. Also, the growth was 107% in [7]; 91.9% in [8]; 99.2% in assay [9]; 117% in [10]; 87.6% in assay [11]; 100% in assay [12]. Also, the growth in assay [13] is 99.7%; in assay [14], 95.2%; in assay [15] it was -3.37% (active); in assay [16], 113%; in assay [17], 122%; in assay [18], 93%. In addition, the results for the growth in assay [19] and in assay [20] were 100% and 99.8%, respectively.
With `Nc1nn2cc(-c3ccc(Cl)s3)nc2c2ccccc12`, the growth in assay [1] was 87.5%; in assay [2], 92%; in assay [3], 81.6%; in [4], 93%; in [5], 94.7%; in assay [6] it was 83.8%. Besides, the growth in assay [7] was 84%; in assay [8], 81.6%; in assay [9], 82.2%; in assay [10], 94.2%; in assay [11] it was 49.9%; in assay [12] it was 86.7%. For the same compound, the growth in assay [13] is 91.9%; in assay [14] it was 67.1%; in assay [15], 113%; in assay [16], 79.6%; in assay [17], 74.6%; in [18], 59.5%. The figures for the growth in assay [19] and in assay [20] were 76.8% and 44.4%, respectively.
As to `COc1ccc(/C(=N\O)c2cc(OC)c(OC)c(OC)c2)c(OC)c1N`, the growth is 11.3% in [1]; 4.28% (active) in assay [2]; -8.55% (active) in [3]; 32.8% in assay [4]; 18.3% in [5]; 20.9% in assay [6]. The growth in assay [7] is 11.3%; in assay [8], 30%; in assay [9] it was 42.5%; in assay [10], 59.3%; in [11] it was 35.1%; in assay [12] it was 47.3%. Further, the growth in assay [13] is 44.4%; in assay [14], 50.3%; in assay [15], 9.72% (active); in assay [16], 40.5%; in assay [17] it was 28.1%; in assay [18] it was -19.3% (active). Also, the growth is 12.6% in [19] and 24.1% in [20].
On to `COc1cccc2nc(Nc3ccc(NC(=O)c4ccc5ncccc5c4)cc3)ccc12`, for which the growth in assay [1] is 51.5%; in assay [2], 63.3%; in assay [3], 80.8%; in [4] it was 90.3%; in assay [5], 61.8%; in [6], 52.3%. Moreover, the growth in assay [7] was 80.7%; in assay [8] it was 97.4%; in assay [9], 84.6%; in [10], 73.8%; in [11] it was 115%; in assay [12], 87.5%. The growth in assay [13] is 97.8%; in assay [14] it was 82.4%; in assay [15] it was 108%; in assay [16], 92.8%; in assay [17], 70.2%; in [18], 83.4%. In addition, the growth in [19] is 69.4%; in assay [20], 67.1%.
